HDAC3 inhib – HDAC3 deacetylase inhibitors, primary screen, biochemical, fluorescence, cell-free homogeneous | Histone deacetylase 3 (Homo sapiens), O15379 | recombinant HDAC3, fluorogenic peptide/trypsin coupled | inhibition, % at 8.3 µM | hit rate 0.15% among 320,000 | AID 2718, 2010; in the data active = inhibition above about 26%, passing the limit was not always enough; inconclusive = no clear call, values can overlap the other calls
IDE inh – human IDE inhibitors in live cells, primary screen, fluorescence polarization, HEK cells, FAbetaB substrate; inhibition, % at 5.59 µM; FAbetaB cleavage; AID 434962, 2010; hit rate 0.41% among 320,000; Insulin-degrading enzyme (Homo sapiens), P14735;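 active = percent inhibition above the average of all tested compounds plus 3 SD, set per screening campaign, cut at about 16% in these data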;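 also: IDE supplied by intact live HEK cells; FP after avidin binding of uncleaved biotin substrate so inhibition keeps polarization high; 0% = DMSO wells and 100% = 60 µM reference IDE inhibitor Ii1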
LANA-H2B inh – blockers of LANA interaction with H2A/H2B – biochemical, FP readout, HTS, primary screen; hit rate 0.6% among 320,000; Protein LANA1 (Human herpesvirus 8 type P (isolate GK18)), Q9QR71; AID 2629, 2010; inhibition, % (no concentration beside the values); cell-free LANA-H2A/H2B peptide, fluorescence polarization; in the data active = inhibition mostly above about 10%, no sharp cut-off; inactive = mostly below about 6.7%
IDE act – human IDE activators in live cells, primary screen, fluorescence polarization, HEK cells, FAbeta-B substrate. Insulin-degrading enzyme (Homo sapiens), P14735. FAbeta-B cleavage; 0% vehicle, 100% cell-free pure enzyme wells. activation, % at 5.96 µM. hit rate 0.073% among 340,000;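 active = activation above the mean of all tested compounds plus 3 SD, set per screening campaign, cut at about 17% in these data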
IDE inh confirm – human IDE inhibitors in live cells, confirmation, fluorescence polarization, HEK cells, FAbetaB substrate; FAbetaB cleavage; hit rate 51% among 1,200; inhibition, % at 5.59 µM; shares compounds with IDE inh; AID 435028, 2010;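 active = mean inhibition across triplicate wells above the cutoff set by the earlier primary insulin-degrading enzyme screen, cut at about 16% in these data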;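 also: 0% = DMSO wells and 100% = 60 µM reference IDE inhibitor Ii1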
HEK293 tox – cytotoxicity in HEK cells, cytotoxicity control for IDE inhibitor project, cell-based, luminescence | inhibition, % at 5.59 µM | hit rate 28% among 1,200 | shares compounds with IDE inh | HEK293 cytotoxicity, ATP luminescence; in the data active = inhibition above about 22%;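 also: 0% = vehicle wells and 100% = reference cytotoxic drug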
Numbers without * were called inactive; ? = inconclusive; · = not tested or not shown. The list is not random: actives were taken first. Their share in the collection is about 1.1%.

SMILES | HDAC3 inhib | IDE inh | LANA-H2B inh | IDE act | IDE inh confirm | HEK293 tox
Cc1ccccc1S(=O)(=O)Cc1ccc(C(=O)N2CCN(c3cccc(C)c3C)CC2)o1 | 0.6 | 16.7* | -2.3 | -5.7 | 5.9 | 68.9*
OC1(c2cccc(C(F)(F)F)c2)CCN(c2ncnc3c2[nH]c2ccccc23)CC1 | ? | 19.4* | 3.8 | -10.4 | 7.3 | 34.5*
CN(C(=O)OC(C)(C)C)c1ccc(-c2nc3ccccc3s2)cc1 | -8.8 | -0.5 | -7.9 | 0.5 | · | ·
Cc1ccc2nc(N3CCN(Cc4nnnn4Cc4ccccc4)CC3)c(C#N)cc2c1 | -13.8 | 21.0* | -5.8 | -7.8 | 0.2 | 11.1
COC1=C/C(=C/c2c(N)n3nc(CC(=O)N4CCCC4)sc3nc2=O)C=CC1=O | 3.1 | 24.4* | 1.1 | -45.4 | 126.5* | 14.9
Cc1c(OC(C)C(=O)NCc2ccncc2)ccc2c3c(c(=O)oc12)CCCC3 (stereo not drawn) | -14.5 | 19.2* | -19.5 | -37.8 | 17.0* | 18.1
CCN(CC)c1ccc2cc(-c3nc4ccccc4[nH]3)c(=O)oc2c1 | 9.7 | 39.1* | 26.9* | 25.4* | 25.9* | 50.4*
Cn1nccc1C(=O)Nc1nnc(C2CC2)s1 | 6.4 | 6.5 | -3.2 | -0.3 | · | ·
CN(C)CCCN1c2ccccc2Sc2ccc3ccccc3c21 | · | · | · | 5.4 | · | ·
CC(C)c1ccccc1-n1c(SCc2cc(=O)oc3ccc4ccccc4c23)nnc1-c1cccnc1 | 9.0 | 23.7* | 3.3 | -59.0 | 12.9 | 21.1
O=[N+]([O-])c1ccccc1NCCOc1ccccc1 | 0.4 | 4.6 | 1.9 | 4.6 | · | ·
C[C@H](CO)N1C[C@H](C)[C@@H](CN(C)Cc2ccc(Oc3ccccc3)cc2)Oc2c(NC(=O)c3ccncc3)cccc2C1=O | 5.8 | 23.7* | 1.3 | -14.4 | 7.3 | 24.3*
CCOC(=O)c1ccc(NC(=O)NCCc2cnc[nH]2)cc1 | -3.7 | -4.0 | 3.1 | -0.8 | · | ·
COc1cc(/C=C2\SC(=S)N(NS(=O)(=O)c3ccc(C)cc3)C2=O)ccc1O | · | 72.0* | -8.4 | -96.1 | 160.8* | 11.6
Cc1c(OCC(=O)N2CCC[C@@H]2C(=O)O)ccc2c3c(c(=O)oc12)CCC3 | -7.5 | 8.8 | -6.2 | 1.4 | · | ·
O=C(OCCN1C(=O)c2cccc3c(N4CCOCC4)ccc(c23)C1=O)c1ccccc1Cl | -0.3 | 112.7* | 27.4* | -100.9 | 96.2* | 49.5*
O=[N+]([O-])c1ccc(OC(F)F)c(/C=N/n2cnnc2)c1 | -3.8 | -1.3 | -3.0 | 0.9 | · | ·
Cc1ccc(CCNC(=O)Cc2ccc(NC3=NC4CS(=O)(=O)CC4S3)cc2)cc1 (stereo not drawn) | 2.1 | 17.1* | -1.9 | -21.4 | 7.5 | 6.5
COc1ccc(N=c2ssnc2Cl)cc1 | ? | 3.7 | -0.9 | -6.9 | · | ·
CCn1ncc(C2=NOC(C(=O)Nc3ccc(C)cc3)C2)c1C (stereo not drawn) | 3.7 | 1.1 | 4.2 | 2.6 | · | ·
CCOC(=O)N1CCN(c2ccnc3cc(Cl)ccc23)CC1 | -2.2 | 37.1* | 1.4 | -19.2 | 19.9* | 11.9
CCOc1ccc2nc(NC(=O)Cn3cnc4c3c(=O)n(C)c(=O)n4C)sc2c1 | 2.8 | 19.5* | 1.8 | -18.2 | -1.8 | 10.1
O=c1cc(CN2CCN(S(=O)(=O)c3ccccc3)CC2)nc2sccn12 | 1.1 | 0.5 | -2.5 | 6.9 | · | ·
CC(=O)Nc1ccc(C(=O)N/C(=C\c2ccccc2)C(=O)Nc2cccc(C(=O)O)c2)cc1 | 6.1 | -6.9 | -11.7 | 4.2 | · | ·
CC(=O)c1cccc(OCC(O)CN2CCN(C(=O)c3ccco3)CC2)c1 (stereo not drawn) | 2.1 | -0.9 | 6.0 | -0.6 | · | ·
SMILES | HDAC3 inhib | IDE inh | LANA-H2B inh | IDE act | IDE inh confirm | HEK293 tox
Cc1cccc(-n2c(O)c(C=Nc3ccccc3-c3n[nH]c(=S)[nH]c3=O)c3ccccc3c2=O)n1 | 5.9 | 21.5* | -2.2 | -29.9 | 16.8* | 2.1
C=CCN1C(=O)c2cccc3c(N4CCCCC4)ccc(c23)C1=O | -8.9 | 21.7* | 3.0 | -74.5 | 84.9* | 24.3*
CC(=O)Sc1nc(-c2ccccc2)[nH]c1S(=O)(=O)c1ccc(C)cc1 | -1.9 | 17.1* | -5.0 | · | -1.9 | 5.3
COc1ccc(CN(C)c2ncnc3sccc23)c(OC)c1OC | 2.2 | 4.9 | 2.9 | -0.7 | · | ·
CCOc1cc(/C=C2\SC(=S)N(NS(=O)(=O)c3ccc(C)cc3)C2=O)ccc1O | 3.2 | 35.1* | -9.2 | -31.7 | 83.8* | 9.4
CCNc1nnc(CSc2nc3ccccc3s2)s1 | 2.0 | 17.2* | -3.1 | -6.5 | 9.4 | 8.5
NS(=O)(=O)c1ccc(CCNC(=O)CNC(=O)COc2ccccc2)cc1 | -2.8 | 3.2 | -4.6 | 2.1 | · | ·
N=c1n(Cc2ccc(Cl)cc2)c2ccccc2n1CC(O)COc1ccccc1 (stereo not drawn) | -0.1 | 2.4 | 6.0 | 11.1 | · | ·
COc1cc(/C=C2\SC(=Nc3ccccc3)NC2=O)cc(Cl)c1O | ? | 134.2* | -1.2 | -112.3 | 150.0* | 28.2*
NC(=O)CC(NC(=O)c1ccccc1)c1ccc(N2CCc3ccccc3C2)c([N+](=O)[O-])c1 (stereo not drawn) | 6.8 | 4.3 | -2.9 | 4.2 | · | ·
COc1ccc(CCNC(=O)CN(c2cc(OC)ccc2OC)S(=O)(=O)c2ccccc2)cc1 | -6.4 | 4.3 | -6.7 | 2.4 | · | ·
CC1CN(CC(=O)NCc2ccc(Cl)cc2)CC(C)O1 (stereo not drawn) | -1.1 | 0.1 | 0.1 | 1.9 | · | ·
CCN(CC)c1ccc2cc(-c3nnc(-c4ccccc4)o3)c(=O)oc2c1 | -2.5 | 36.2* | 1.9 | -64.0 | 82.6* | 5.8
O=C1c2cccc3c(N4CCCCC4)ccc(c23)C(=O)N1c1cccc(O)c1 | 4.1 | 124.4* | 9.2 | -139.9 | 152.9* | 24.8*
COc1ccc(/C=C/C(=O)c2c(O)cc(C)oc2=O)c(OC)c1 | 1.3 | 19.9* | 9.5 | -8.6 | 1.6 | 19.2
O=c1c2ccccc2sn1-c1ccc(F)cc1 | 3.4 | 60.0* | -2.2 | -23.4 | 17.8* | 64.1*
COc1cc(/C=C2\SC(=S)N(NC(=O)c3cccc(O)c3)C2=O)ccc1O | 5.9 | · | 0.0 | -90.6 | · | ·
CCN(CC)c1ccc(C(=O)NNC(=O)CNC(=O)c2cccs2)cc1 | 9.9 | -6.5 | 2.5 | 3.9 | · | ·
Cc1cc(OCC(F)(F)C(F)(F)C(F)(F)C(F)(F)C(F)(F)C(F)F)nc(N)n1 | · | -1.4 | 0.0 | 3.4 | · | ·
Cc1nc2ncnn2c(N2CCCC(C(=O)Nc3ccc4c(c3)CCC4)C2)c1C (stereo not drawn) | 3.0 | 16.9* | -0.1 | -34.3 | 12.0 | 43.6*
COCCNC(=O)CN(C(=O)CCC(=O)Nc1ccccn1)c1ccc(C)cc1C | 2.0 | 0.0 | -4.4 | 0.3 | · | ·
COc1cc2nc(/C=C/c3ccc(N(C)C)cc3)sc2cc1SC | -4.7 | 70.4* | 7.1 | -46.7 | 50.6* | 12.6
COc1ccc(C(=O)/C=C/c2ccc(N(C)C)cc2)c(OC)c1 | 13.1 | 81.7* | -26.6 | -34.4 | 25.9* | 47.2*
